Inconclusive results are not listed. The source made the active and inactive calls. Calls come from the whole dose curve; as a rule, active = well fitted curve in the direction sought with a large enough effect; inconclusive = small, poorly fitted or top-dose-only effect, or another doubt; inactive = no such curve, though single readings can be large; an effect the other way counts as inactive or inconclusive.
What was measured:
[1] = Inflammasome Signaling qHTS Counterscreen: IL-1-beta AlphaLISA counterscreen against the NCATS CANVASS Library (AID 1347381);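 note: cell-free check with purified IL-1β in medium and no THP-1 cells; series mostly up to about 57 µM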
Description: (§1) Natural products and their derivatives continue to be wellsprings of nascent therapeutic potential. However, many laboratories have limited resources for biological evaluation, leaving their previously isolated or synthesized compounds largely or completely untested. To address this issue, the Canvass library of natural products was assembled (https://tripod.nih.gov/canvass), in collaboration with academic and industry researchers, for quantitative high-throughput screening (qHTS) across a diverse set of cell-based and biochemical assays. The pure (>85% purity by liquid chromatography/mass spectrometry [LC/MS]) Canvass library of 346 natural products were submitted by 45 academic laboratories and companies around the world. We collected pure natural products to circumvent deconvolution and structure elucidation due to time and resource limitations. The library was formatted into 1536-well plates and evaluated in 50 qHTS (in an 11-pnt concentration series) bioassays with broad scope of disease-relevant mechanisms. The resulting data set from 50 different assays was then systematically analyzed to identify overall trends and specific natural products with interesting biological activities. […]
IL-1-beta-counterscreen qHTS protocol: 1. […] The AlphaLISA signal was read by the EnVision plate reader (PerkinElmer) using a 680 nm excitation and 615 nm emission filters.

[2] = Cytotoxicity qHTS for assessment of Hepg2 cells membrane integrity screened against the NCATS CANVASS Library (AID 1347387)
Summary of the method: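 Cells were seeded at 2000 per well and left overnight to attach. Compounds were pin-transferred to give 0.59 nM - 46 uM in an 11-point series and incubated 5 hr at 37C. CytoTox-ONE reagent was added and, after 10 min at room temperature, fluorescence (ex 560, em 590 nm) was read.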

[3] = qHTS for Activators of p53 Stress Response Pathway screened against the NCATS CANVASS Library (AID 1347388)
Summary of the method: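 p53RE-bla HCT-116 cells (4000/well) were plated 5 h at 37C, exposed to compounds for 16 h at 37C over an 11-point concentration series, then loaded with CCF4 for 2 h at room temperature; 460/530 nm emission ratio read.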

[4] = qHTS assay for small molecule disruptors of mitochondrial membrane potential screened against the NCATS CANVASS Library (AID 1347389); note: series mostly up to about 46 µM; nearly all actives have a fitted effect of over 60% in size
Summary of the method: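 Mitochondrial depolarization in HepG2 cells is scored as a falling aggregate-to-monomer fluorescence ratio after 1 hr compound exposure and 30 min staining with Mito-MPS dye at 37C, each compound tested as an 11-point titration.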

[5] = Secretion counterscreen for inhibitors of the SERCaMP assay screened against the NCATS CANVASS Library (AID 1347390);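 note: light from luciferase secreted into medium read as a measure of general secretion; series mostly up to about 77 µM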
Description: as §1
SERCaMP secretion assay protocol: 1. […] Luminescence signal was obtained via the ViewLux plate reader (Perkin Elmer) using the clear emission filter and 1x binning, 5 seconds exposure settings.

[6] = qHTS for activators of Nrf2/ARE signaling pathway screened against the NCATS CANVASS Library (AID 1347391); note: nearly all actives have a fitted effect of over 60% in size
Description: as §1, with “We collected pure natural products to circumvent deconvolution and structure elucidation due to time and resource limitations.” left out
Nrf2/ARE-screen assay protocol: 1. […] Fluorescence readout was obtained using the Envision plate reader (PerkinElmer) using a 405 nm excitation and 460 nm and 530 nm emission filters. […] Luminescence was measured using the ViewLux plate reader with clear emission filter and 2x binning, 1 sec exposure settings.

[7] = qHTS for activators of dead-cell proteases activity screened against the NCATS CANVASS Library (AID 1347392);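 note: luminescence from protease leaking out of membrane-damaged cells cleaving impermeant substrate; rising signal means more cytotoxicity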
Summary of the method: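 Cytotoxicity in HepG2 cells was assessed by released protease cleaving AAF-aminoluciferin, with luminescence as signal. Exposure lasted 5 h at 37C across an 11-point series.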

[8] = qHTS for inhibitors of ER calcium dysfunction: SERCaMP assay screened against the NCATS CANVASS Library (AID 1347393);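 note: series mostly up to about 77 µM; lower secreted reporter signal means inhibitor of ER calcium depletion; nearly all actives have a fitted effect of over 40% in size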
Summary of the method: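 qHTS in SH-SY5Y reporter cells: 16 h compound pretreatment, 4 h thapsigargin, then secreted Gaussia luciferase measured by luminescence.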

[9] = Vero-766 cells viability qHTS against the NCATS CANVASS Library: Counterscreen for Zika virus inhibition assay (AID 1347394); note: series mostly up to about 46 µM; nearly all actives have a fitted effect of over 60% in size
Summary of the method: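 Counterscreen for toxicity: Vero 766 cells exposed 72 h to an 11-point compound series, viability by CellTiter-Glo.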

[10] = qHTS for inhibitors of Wild type Zika virus screened against the NCATS CANVASS Library (AID 1347396);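 note: ATP luminescence of surviving cells so rescue from viral cell killing; series mostly up to about 46 µM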
Summary of the method: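 Using ATP-based luminescence (CellTiter Glo), this screen scores rescue of Vero 766 cells from wild-type Zika killing at 72 h post-infection. Compounds are tested in a concentration series.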

Measured: outcome

C[C@@H]1O[C@@H](OC[C@H]2O[C@@H](Oc3c(-c4ccc(O)c(O)c4)oc4cc(O)cc(O)c4c3=O)[C@H](O)[C@@H](O)[C@@H]2O)[C@H](O)[C@H](O)[C@H]1O
inactive: [1] | [2] | [3] | [4] | [5] | [6] | [7] | [8] | [9] | [10]

From PubChem BioAssay (NCATS)
